Screening data (PubChem BioAssay)
Sampled rows, rich in hits. Any-hit rate of the full collection: about 4.1%.
ssDAF-12 act: S. stercoralis DAF-12 nuclear receptor activators, primary screen, cell-based, luminescence, HEK293, GRIP1 co-expression, lit1-tk-luc. Nuclear hormone receptor DAF-12 (Strongyloides stercoralis). HEK293 ssDAF-12/GRIP1 lit1-tk-luc reporter; % of 3 µM dafachronic acid response. activation, % at 6.8 µM. 1% of 370,000 active;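 active means activation above the mean over all tested compounds plus 3 SD, cut at about 0.9% in these data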
hgDAF12 agonist: H. glycines DAF-12 receptor agonists, primary screen, cell-based, luminescence, HEK293, GAL4 fusion, UAS-luciferase; activation, % at 6.8 µM; Nuclear hormone receptor DAF-12 (Heterodera glycines), GAL4 fusion; 1.8% of 370,000 active; HEK293 GAL4-hgDAF12 UAS-luciferase reporter, agonist luminescence; normalized to butyrate control;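 active means activation above a cutoff set at the mean of all screened compounds plus 3 SD, cut at about 10% in these data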
hcDAF-12 act: H. contortus DAF-12 nuclear receptor activators, primary screen, cell-based, luminescence, HEK293, lit1-tk-luc reporter | HEK293 hcDAF-12 lit1-tk-luc reporter; 0% DMSO, 100% Δ7-dafachronic acid | activation, % at 6.8 µM | 1.4% of 370,000 active | AID 652067, 2013;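 active means activation above the mean of all tested compounds plus 3 SD, cut at about 5.5% in these data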
DAX1 inh-1: DAX1 (NR0B1) inhibitors, primary screen, cell-based, HEK293, Gal4-DAX1, luciferase luminescence; Nuclear receptor subfamily 0 group B member 1 (Homo sapiens), P51843; HEK293 Gal4-DAX1 luciferase reporter; inhibition, % at 6.75 µM; 0.99% of 340,000 active; AID 504766, 2011;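 active means inhibition above the mean over all tested compounds plus 3 SD, cut at about 4.2% in these data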;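 further: inhibition shows as a rise in luminescence from relieved DAX1 repression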
Target sequence (P51843 207-470 limits assumed): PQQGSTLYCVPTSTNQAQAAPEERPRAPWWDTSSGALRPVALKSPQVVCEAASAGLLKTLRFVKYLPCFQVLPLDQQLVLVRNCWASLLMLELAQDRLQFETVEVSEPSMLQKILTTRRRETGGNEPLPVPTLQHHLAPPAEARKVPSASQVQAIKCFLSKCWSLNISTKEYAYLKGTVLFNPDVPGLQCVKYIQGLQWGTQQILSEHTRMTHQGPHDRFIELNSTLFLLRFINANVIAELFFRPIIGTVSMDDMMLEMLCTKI
DAX1 inh-2: DAX1 (NR0B1) inhibitors on StAR promoter, primary screen, cell-based, luminescence, SF-1 (NR5A1), full-length DAX-1; inhibition, % at 6.8 µM; HEK293T StAR-luciferase reporter, SF-1/DAX-1 repression relief; 1.1% of 370,000 active;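 active means inhibition above the mean over all tested compounds plus 3 SD, cut at about 3.6% in these data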;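 further: higher inhibition means more luminescence from relief of DAX-1 repression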
Of the large screens only hits and unclear results are named; the others gave an inactive call.

COc1ccc(S(=O)(=O)NCc2ccccn2)cc1C	none
CC(C)c1cccc(C(C)C)c1NC(=S)Nc1cccc(Cl)c1	DAX1 inh-1 5.7
CCOc1cccc(/C=C/c2ccc3cccc(O)c3n2)c1O	hgDAF12 agonist 10, hcDAF-12 act 5.8
COC(=O)C1CCN(C(=O)COC(=O)c2ccc(=O)n(Cc3ccccc3)n2)CC1	none
Cc1cc(C)nc(NC(=O)c2ccc(C)c([N+](=O)[O-])c2)n1	none
O=[N+]([O-])c1ccccc1-c1ccc(C(=S)N2CCN(c3ccccc3)CC2)o1	ssDAF-12 act 1.7
COc1ccc(-c2cc(C(=O)NN=Cc3ccc(O)c(OC)c3)[nH]n2)cc1	none (no result: DAX1 inh-1)
CC1CN(C(C)C)C(=S)NC1=O (centres undefined)	DAX1 inh-2 3.6
CCn1cnc2sc(C(=O)Nc3ccc4c(c3)OCO4)c(C)c2c1=O	hgDAF12 agonist 13
O=C(/C=C/c1ccco1)N1CCN(S(=O)(=O)c2cccs2)CC1	DAX1 inh-1 6.6
Cc1ccc(C2=CSC3=NCCN23)cc1	ssDAF-12 act 1.9
COc1ccc(C2CC(=O)C(c3cc(OC)c(OC)c(OC)c3)=CN2Cc2ccccc2)cc1 (centres undefined)	none (no result: DAX1 inh-1)
CCN(CC1CCCO1)C(=O)CCc1nnc(Cc2ccc3c(c2)OCO3)o1 (centres undefined)	none
O=C(Nc1cccc2c1[nH]c1ccccc12)C(F)(F)F	none
O=C(N1CCC(C(O)(c2ccccc2)c2ccccc2)CC1)n1ncc(C(O)(c2ccccc2)c2ccccc2)n1	none (no result: DAX1 inh-1, DAX1 inh-2)
Cc1oc2c(C)c(O)ccc2c(=O)c1-c1nncn1-c1ccccc1	DAX1 inh-1 7.1
CC(C)[C@H](NC(=O)C1CCCC1)C(=O)N1CCC[C@H]1C(=O)NCCc1ccccc1Cl	none (no result: DAX1 inh-1)
CSc1ccccc1C(=O)Nc1nc2ccccc2[nH]1	DAX1 inh-2 3.8
O=C(O)CCCCn1c(SCc2ccccc2Cl)nc2ccsc2c1=O	DAX1 inh-1 4.7
O=C1C=CC(=Nc2ccc3c(c2)Cc2cc(F)ccc2-3)O1	hgDAF12 agonist 13.2
COc1cccc(-c2cc3nc(NCc4cccnc4)n(C)c(=O)c3s2)c1	ssDAF-12 act 1.0 (no result: DAX1 inh-1)
CCOc1ccccc1NC(=S)N1CCC(NC(=O)C(C)(C)C)CC1	DAX1 inh-1 5.0
Cc1nc2nc(-c3ccccc3)nn2c(C)c1C	hgDAF12 agonist 10.5
CSc1ccccc1OCc1cc(C(=O)N(C)Cc2ccc(C)o2)no1	none
CC(=O)N1CCN(S(=O)(=O)c2ccc3c(c2)oc(=O)n3C)CC1	none (no result: DAX1 inh-1)
C[C@@H]1CCCCO[C@@H](CN(C)C(=O)Nc2ccc3c(c2)OCO3)[C@@H](C)CN([C@H](C)CO)C(=O)c2cc(N(C)C)ccc2O1	DAX1 inh-1 4.3
CCN(CC)c1ccc(NC(=O)c2ccco2)cc1	hgDAF12 agonist 12.8, DAX1 inh-2 4.1
C=CCNC1CCC12CCC(c1ccccc1)CC2 (centres undefined)	none (no result: DAX1 inh-1, DAX1 inh-2)
COc1ccccc1Oc1ccc(N/C=C/C(=O)c2ccco2)cc1	none
CCc1ccccc1N=Nc1c(N)[nH]n(-c2ccccc2)c1=O	hgDAF12 agonist 11 (no result: DAX1 inh-1)
Cc1ccccc1N=C1Nc2ccccc2CS1	hgDAF12 agonist 11.0
CC(=O)N1CCCN(C(=O)C2CCN(c3ncnc4c3sc3cccc(F)c34)CC2)CC1	none (no result: DAX1 inh-1)
CC1(C)CC(NC(=O)c2ccc(Cl)c(Cl)c2)CC(C)(C)N1	DAX1 inh-1 4.6
NNc1nc2c(-c3ccc(F)cc3)nnn2c2ccccc12	ssDAF-12 act 1.3, hgDAF12 agonist 10, hcDAF-12 act 6.4
O=C1CCCCCN1CP(=O)(O)CN1CCCCCC1=O	hgDAF12 agonist 13
Cc1ccccc1C(=O)NC1CCCCN(Cc2cccc(C(F)(F)F)c2)C1=O (centres undefined)	none (no result: DAX1 inh-1)
COCCNc1nc2ccccc2n2cnnc12	DAX1 inh-1 4.3
C(=C\c1cc(/C=C/c2ccccc2)ncn1)/c1ccccc1	DAX1 inh-1 5.0
c1ccc2[nH]c(COCc3nc4ccccc4[nH]3)nc2c1	none (no result: DAX1 inh-1, DAX1 inh-2)
O=C(c1ccco1)N(Cc1ccc(Cl)cc1)Cc1ccco1	hcDAF-12 act 5.7
CSCCC(NC(=O)OC(C)(C)C)C(=O)Oc1ccc2c(=O)c(-c3ccc4c(c3)OCCO4)coc2c1 (centres undefined)	hgDAF12 agonist 10.9, hcDAF-12 act 5.7
Cc1ccc(N(CC(=O)NCCc2ccc(F)cc2)S(=O)(=O)c2ccc(Cl)c([N+](=O)[O-])c2)c(C)c1	none
Cc1ccc(CN2CCC=CS2(=O)=O)cc1	none (no result: DAX1 inh-1)
Cc1ccc2nc(-c3cccc(Br)c3)c(Cc3cccc(Cl)c3)n2c1	DAX1 inh-2 7.3 (no result: DAX1 inh-1)
Cc1cccc(C(=O)Nc2ccc3c(c2)nc(C)n3C)c1	none
CCCCN=Cc1sc2ccc(OCC)cc2c1O	none
CC(=O)Nc1ccc(NC(=O)CSc2nnc(-c3n[nH]c4c3CCC4)n2N)cc1	none (no result: DAX1 inh-1)
C/C(=N\NC(=O)c1ccc(F)cc1)c1cccc(NC(=O)c2cccc(F)c2)c1	none
COc1ccccc1NC(=O)CSc1nnc(-c2ccccc2)o1	hgDAF12 agonist 11, DAX1 inh-1 5.2, DAX1 inh-2 5.4
CC(COc1ccc(Br)cc1)CN1CCC(C(O)(c2ccccc2)c2ccccc2)CC1 (centres undefined)	none (no result: DAX1 inh-1)
COc1ccccc1C(=O)NNC(=O)c1ccc(O)cc1	none
CCn1cnc2cc(NCc3ccc(C)cc3)ccc21	DAX1 inh-2 4.4
O=C(Cc1ccccc1)NN1C(=O)C2C3C=CC(C3)[C@@H]2C1=O (some centres undefined)	none
Nc1[nH]c(C(=O)c2ccc(Br)cc2)c(-c2ccccc2)c1C(=O)NCCc1c[nH]c2ccccc12	none (no result: DAX1 inh-1)
CN1OC[C@@H]2CN(C(=O)CCc3ccccc3)[C@H](c3ccc(N4CCCCC4)cc3)C[C@@H]21	none (no result: DAX1 inh-1)
